From PubChem BioAssay (EPA / NIEHS) come the findings set out here.

“And” between values parts separate entries of the source, which are not always exact repeats. Equal values may be shown once. Results filed as inconclusive are left out. The source made the active and inactive calls. The calls were made as follows, unless noted: active = hit-call score of the fitted dose curve at least 0.9, where 1 is the maximum; inactive = score below 0.9.

For assay [1], the target named is Hepatocyte nuclear factor 4-alpha (Homo sapiens) (UniProt P41235). Briefly: ATG_HNF4a_TRANS: Attagene TRANS-FACTORIAL HepG2 Assay for human Hepatocyte Nuclear Factor 4 alpha (HNF4a) (AID 2282982; active = hit-call score of the fitted dose curve at least 0.9, where 1 is the maximum). Particulars: HepG2 HNF4a transactivation reporter, mRNA readout. Summed up: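 Using HepG2 liver cells transfected with GAL4-UAS reporter units, chemical-induced mRNA increases were assessed after 24 hours. Fluorescent RT-PCR fragments were separated by capillary electrophoresis and compared with DMSO negative controls.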

Assay [2] is described as follows: ATG_M_06_TRANS: Attagene TRANS-FACTORIAL HepG2 Assay for M06 Transcription Factor (Internal Marker) (AID 2282983; active = hit-call score of the fitted dose curve at least 0.9, where 1 is the maximum). The settings on record: HepG2 Attagene TRANS M06 internal marker reporter. The procedure, abridged:
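Background control endpoint: reporter mRNA from transiently transfected HepG2 after 24 h dosing, detected by RT-PCR with capillary electrophoresis fluorescence. Analysed for gain versus DMSO.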

Assay [3] in a line: ATG_M_32_TRANS: Attagene TRANS-FACTORIAL HepG2 Assay for M32 Transcription Factor (Internal Marker) (AID 2282984; active = hit-call score of the fitted dose curve at least 0.9, where 1 is the maximum;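 also: transcript level of a background control reporter unit measured by RT-PCR and capillary electrophoresis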). Particulars: HepG2 Attagene TRANS M32 internal marker reporter. Summed up:
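Fluorescence-detected mRNA induction, HepG2 liver cells, 24 h after dosing. Multiple GAL4-UAS reporter units introduced by transient transfection; background-control endpoint analysed for gain of signal against DMSO.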

The target of assay [4] is Nuclear receptor subfamily 4 group A member 2 (Homo sapiens) (UniProt P43354). Briefly: ATG_NURR1_TRANS: Attagene TRANS-FACTORIAL HepG2 Assay for human Nuclear Receptor Related Protein 1 (NURR1) (AID 2282985; active = hit-call score of the fitted dose curve at least 0.9, where 1 is the maximum). Particulars: HepG2 Attagene TRANS reporter, mRNA readout. Summed up: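 Chimeric NR-Gal4 proteins were expressed in human HepG2 cells bearing GAL4-UAS reporter units, and induced reporter mRNA was quantified 24 h post-dosing by RT-PCR and capillary electrophoresis.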

Assay [5] concerns the target Transcriptional activator Myb (Homo sapiens) (UniProt P10242). Briefly: ATG_Myb_CIS: Attagene CIS-FACTORIAL HepG2 Assay for human Myeloblastosis (Myb) Proto-Oncogene Transcription Factor (AID 2282986). Particulars: HepG2 Attagene CIS-FACTORIAL Myb reporter transcription; actives raise or lower the signal. The procedure, abridged: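 Reporter mRNA is quantified by RT-PCR and capillary electrophoresis 24 h after dosing HepG2 cells transfected with cis-regulated reporter units, which track endogenous transcription factor activity. Gain and loss of signal are fitted versus DMSO baseline.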

The target in assay [6] is Nuclear respiratory factor 1 (Homo sapiens) (UniProt Q16656). Briefly: ATG_NRF1_CIS: Attagene CIS-FACTORIAL HepG2 Assay for human Nuclear Respiratory Factor 1 (NRF1) Orphan Gene (AID 2282987). Particulars: HepG2 NRF1 cis-element reporter, Attagene multiplex; actives raise or lower the signal. The procedure, abridged:
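Endogenous NRF1-driven reporter transcription in transfected HepG2 cells after 24 h treatment. Readout: RT-PCR products, 6-FAM labelled and resolved by capillary electrophoresis; changes fitted both directions relative to DMSO.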

A short description of assay [7]: ATG_NFI_CIS: Attagene CIS-FACTORIAL HepG2 Assay for human Nuclear Factor I (NFI) (AID 2282989). The settings on record: HepG2 cis-regulatory reporter, NFI response element transcription; actives raise or lower the signal. The procedure, abridged:
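HepG2, transient MRTU, 24 h exposure; RNA→cDNA→PCR→FAM label→HpaI→CE fluorescence. Bidirectional fit, DMSO = baseline.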

The target of assay [8] is Myc proto-oncogene protein (Homo sapiens) (UniProt P01106). Briefly: ATG_Myc_CIS: Attagene CIS-FACTORIAL HepG2 Assay for human Myelocytomatosis (Myc) Proto-Oncogene Transcription Factor (AID 2282990). Particulars: HepG2, Attagene cis-reporter transcription factor activity; actives raise or lower the signal. Summed up:
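DMSO-normalised, bidirectionally fitted reporter mRNA signal. HepG2 cells transfected with cis reporter constructs, treated 24 h; transcripts detected by RT-PCR, 6-FAM primer extension and CE.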

Assay [9] can be described thus: ATG_NRF2_ARE_CIS: Attagene CIS-FACTORIAL HepG2 Assay for human Nuclear Factor Erythroid 2 Related Factor 2 (NFR2) response to Antioxidant Response Elements (ARE) (AID 2282992). Particulars: HepG2 Attagene ARE/NRF2 reporter, transcription factor activity; actives raise or lower the signal. The procedure, abridged:
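Readout: reporter mRNA quantified by RT-PCR plus FAM-labelled primer extension, HpaI digestion and capillary electrophoresis, 24 h after dosing transfected HepG2 cells. Gain or loss of signal is fitted bidirectionally against DMSO baseline.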

Assay [10] is described as follows: ATG_Oct_MLP_CIS: Attagene CIS-FACTORIAL HepG2 Assay for human Octamer-Binding Transcription Factor (Oct) (AID 2282993). The settings on record: HepG2 Attagene cis-factorial Oct reporter, mRNA; actives raise or lower the signal. Summed up: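 Multiplexed cis-reporter assay in human liver HepG2 cells, 24 h incubation. Reporter RNA amplified and labelled, then resolved by capillary electrophoresis; DMSO serves as negative control and baseline.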

The target in assay [11] is Cellular tumor antigen p53 (Homo sapiens) (UniProt P04637). Briefly: ATG_p53_CIS: Attagene CIS-FACTORIAL HepG2 Assay for human p53 Transcription Factor (AID 2282994). The settings on record: HepG2 p53 cis-element reporter, Attagene mRNA; actives raise or lower the signal. Summed up:
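Read-out: reporter mRNA by RT-PCR plus capillary electrophoresis with fluorescence detection. Human HepG2 liver cells carried transfected multi-reporter cis-element constructs, dosed 24 h. Gain or loss of signal fitted bidirectionally against DMSO control.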

Assay [12] in a line: BSK_3C_TissueFactor: BioMAP Diversity Plus: 3C Assay for Tissue Factor Biomarker Activity (AID 2282997). The settings on record: BioMAP 3C HUVEC, tissue factor biomarker readout; actives raise or lower the signal. Summed up:
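After a 24 h chemical exposure of primary human umbilical vein endothelial cells, Tissue Factor levels were quantified by ELISA.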

A short description of assay [13]: BSK_3C_uPAR: BioMAP Diversity Plus: 3C Assay for Urokinase-type plasminogen activator receptor (uPAR) Biomarker Activity (AID 2282998). Particulars: BioMAP 3C HUVEC, uPAR biomarker ELISA; actives raise or lower the signal. The procedure, abridged:
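Dose primary human umbilical vein endothelial cells, incubate 24 h, measure cell-surface uPAR by ELISA, then fit the signal in both directions against the DMSO negative control.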
In general terms: An ELISA detects its analyte on a solid surface through an enzyme-linked reagent.

A short description of assay [14]: BSK_4H_Eotaxin3: BioMAP Diversity Plus: 4H Assay for Eotaxin 3 Biomarker Activity (AID 2283000).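 As to outcome: CCL26 protein level quantified by ELISA in parallel with SRB cytotoxicity check.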 The settings on record: primary human endothelial cells (HUVEC); actives raise or lower the signal. The procedure, abridged:
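Chemicals were added to human umbilical vein endothelium cultures, and Eotaxin-3 was quantified by ELISA at 24 h. Values were derived by bidirectional fitting with DMSO serving as negative control and activity baseline.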

Assay [15] addresses human Peroxisome Proliferator-activated Receptor alpha (PPARa), PPARA (gene 5465) (UniProt Q07869). The assay is described as follows: ATG_PPARa_TRANS: Attagene TRANS-FACTORIAL HepG2 Assay for human Peroxisome Proliferator-activated Receptor alpha (PPARa) (AID 2283001; active = hit-call score of the fitted dose curve at least 0.9, where 1 is the maximum;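 as to AC50: potency for gain of reporter signal over DMSO so agonist or activator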). Summed up:
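Exposure: 24 h, transiently transfected HepG2 cells. Endpoint: GAL4-UAS reporter mRNA, RT-PCR with capillary electrophoresis fluorescence. Baseline: DMSO; increases fitted.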

For assay [16], the target named is human Peroxisome Proliferator-activated Receptor delta (PPARd), PPARD (gene 5467) (UniProt Q03181). The assay is described as follows: ATG_PPARd_TRANS: Attagene TRANS-FACTORIAL HepG2 Assay for human Peroxisome Proliferator-activated Receptor delta (PPARd) (AID 2283002; active = hit-call score of the fitted dose curve at least 0.9, where 1 is the maximum). The procedure, abridged: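 Measured quantity: GAL4-UAS reporter transcript induction in HepG2 after 24 h chemical dosing, with NR-Gal4 chimeras supplied by transient transfection. Detection by RT-PCR and capillary electrophoresis; upward fit against DMSO.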

Assay [17] is described as follows: ATG_NF_kB_CIS: Attagene CIS-FACTORIAL HepG2 Assay for human Nuclear Factor Kappa B (NF-kB) (AID 2282991). The settings on record: HepG2 Attagene cis-factorial NF-kB reporter mRNA; actives raise or lower the signal. The procedure, abridged: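 Readout is reporter transcript level, gain or loss versus DMSO, measured 24 h post-dose via RT-PCR, fluorescent labelling and capillary electrophoresis. Human HepG2 liver cells carried transiently transfected CIS reporter constructs reflecting endogenous factors.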

Read-out in assay [18]: Intercellular Adhesion Molecule 1 (ICAM1), ICAM1 (gene 3383)
The assay is described as follows: BSK_3C_ICAM1: BioMAP Diversity Plus: 3C Assay for Intercellular Adhesion Molecule 1 (ICAM1) Biomarker Activity (AID 2283003). The settings on record: primary human endothelial cells (HUVEC); actives raise or lower the signal. Summed up: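 Using DMSO as baseline, bidirectional curve fitting was applied to ICAM-1 ELISA signals from HUVEC in the 3C system, measured 24 h after compound addition.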

Nuclear receptor subfamily 4 group A member 2 (Homo sapiens), sequence (P43354 whole entry, looked up, the tested form may be a part): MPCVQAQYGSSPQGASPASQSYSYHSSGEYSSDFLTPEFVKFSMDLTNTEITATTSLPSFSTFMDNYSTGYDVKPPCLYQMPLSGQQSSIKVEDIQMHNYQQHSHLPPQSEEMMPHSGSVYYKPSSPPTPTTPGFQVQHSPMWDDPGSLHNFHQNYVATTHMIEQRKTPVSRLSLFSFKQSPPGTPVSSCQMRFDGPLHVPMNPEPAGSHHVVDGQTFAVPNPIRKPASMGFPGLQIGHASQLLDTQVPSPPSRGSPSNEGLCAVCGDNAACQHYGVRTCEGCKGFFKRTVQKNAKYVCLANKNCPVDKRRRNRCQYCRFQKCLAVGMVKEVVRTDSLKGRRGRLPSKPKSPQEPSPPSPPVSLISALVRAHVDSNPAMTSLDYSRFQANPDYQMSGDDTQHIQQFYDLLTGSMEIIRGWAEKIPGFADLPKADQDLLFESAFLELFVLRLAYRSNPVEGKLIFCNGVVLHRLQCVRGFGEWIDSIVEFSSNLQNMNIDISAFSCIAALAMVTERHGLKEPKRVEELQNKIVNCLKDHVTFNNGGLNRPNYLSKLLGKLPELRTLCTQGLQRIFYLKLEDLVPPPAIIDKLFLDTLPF
human Peroxisome Proliferator-activated Receptor delta (PPARd), PPARD (gene 5467), sequence (Q03181 whole entry, looked up, the tested form may be a part): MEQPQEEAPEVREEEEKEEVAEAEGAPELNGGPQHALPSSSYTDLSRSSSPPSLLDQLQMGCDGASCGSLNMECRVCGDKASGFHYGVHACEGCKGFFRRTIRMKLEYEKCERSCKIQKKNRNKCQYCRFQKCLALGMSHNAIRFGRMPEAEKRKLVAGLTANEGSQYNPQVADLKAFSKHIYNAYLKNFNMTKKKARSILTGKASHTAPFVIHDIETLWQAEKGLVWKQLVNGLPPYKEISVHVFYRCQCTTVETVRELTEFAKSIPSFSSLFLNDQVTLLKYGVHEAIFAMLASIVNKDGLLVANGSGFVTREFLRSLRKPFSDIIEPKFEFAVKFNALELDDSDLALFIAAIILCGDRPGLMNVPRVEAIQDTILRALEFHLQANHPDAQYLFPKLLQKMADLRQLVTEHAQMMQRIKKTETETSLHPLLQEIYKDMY
Cellular tumor antigen p53 (Homo sapiens), sequence (P04637 whole entry, looked up): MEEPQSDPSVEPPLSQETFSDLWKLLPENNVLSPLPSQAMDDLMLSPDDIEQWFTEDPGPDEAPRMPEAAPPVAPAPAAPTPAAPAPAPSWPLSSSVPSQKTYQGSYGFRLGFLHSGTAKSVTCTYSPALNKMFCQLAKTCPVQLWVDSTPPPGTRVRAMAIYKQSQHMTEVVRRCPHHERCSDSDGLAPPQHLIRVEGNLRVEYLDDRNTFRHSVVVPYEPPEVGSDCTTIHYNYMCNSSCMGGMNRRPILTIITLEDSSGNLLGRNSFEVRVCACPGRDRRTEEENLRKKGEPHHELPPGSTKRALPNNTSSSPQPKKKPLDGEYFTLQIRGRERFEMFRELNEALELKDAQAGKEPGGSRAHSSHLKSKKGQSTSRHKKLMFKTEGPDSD
Myc proto-oncogene protein (Homo sapiens), sequence (P01106 whole entry, looked up): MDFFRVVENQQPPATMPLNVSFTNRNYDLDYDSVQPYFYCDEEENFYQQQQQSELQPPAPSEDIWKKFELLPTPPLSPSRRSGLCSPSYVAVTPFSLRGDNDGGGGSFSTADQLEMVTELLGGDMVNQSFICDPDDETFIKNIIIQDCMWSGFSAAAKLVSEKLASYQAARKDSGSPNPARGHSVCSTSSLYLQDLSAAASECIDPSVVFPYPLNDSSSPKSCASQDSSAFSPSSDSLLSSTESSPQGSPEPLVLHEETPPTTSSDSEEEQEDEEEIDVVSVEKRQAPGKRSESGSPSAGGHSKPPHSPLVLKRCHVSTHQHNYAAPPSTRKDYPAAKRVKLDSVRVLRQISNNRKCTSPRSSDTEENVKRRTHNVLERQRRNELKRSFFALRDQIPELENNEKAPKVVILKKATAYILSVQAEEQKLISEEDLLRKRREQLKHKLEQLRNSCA
human Peroxisome Proliferator-activated Receptor alpha (PPARa), PPARA (gene 5465), sequence (Q07869 whole entry, looked up, the tested form may be a part): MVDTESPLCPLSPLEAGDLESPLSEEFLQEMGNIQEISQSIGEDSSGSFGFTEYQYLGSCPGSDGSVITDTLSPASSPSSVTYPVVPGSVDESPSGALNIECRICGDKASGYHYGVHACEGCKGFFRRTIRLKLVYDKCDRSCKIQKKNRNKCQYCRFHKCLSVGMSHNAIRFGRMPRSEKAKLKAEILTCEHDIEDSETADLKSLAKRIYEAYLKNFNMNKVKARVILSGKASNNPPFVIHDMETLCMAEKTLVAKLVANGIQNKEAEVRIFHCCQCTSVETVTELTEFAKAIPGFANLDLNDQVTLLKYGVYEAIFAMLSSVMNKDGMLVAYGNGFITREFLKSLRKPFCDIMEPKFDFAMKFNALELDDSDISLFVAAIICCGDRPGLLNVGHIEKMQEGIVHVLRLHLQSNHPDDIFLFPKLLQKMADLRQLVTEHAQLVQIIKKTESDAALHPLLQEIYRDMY
Transcriptional activator Myb (Homo sapiens), sequence (P10242 whole entry, looked up): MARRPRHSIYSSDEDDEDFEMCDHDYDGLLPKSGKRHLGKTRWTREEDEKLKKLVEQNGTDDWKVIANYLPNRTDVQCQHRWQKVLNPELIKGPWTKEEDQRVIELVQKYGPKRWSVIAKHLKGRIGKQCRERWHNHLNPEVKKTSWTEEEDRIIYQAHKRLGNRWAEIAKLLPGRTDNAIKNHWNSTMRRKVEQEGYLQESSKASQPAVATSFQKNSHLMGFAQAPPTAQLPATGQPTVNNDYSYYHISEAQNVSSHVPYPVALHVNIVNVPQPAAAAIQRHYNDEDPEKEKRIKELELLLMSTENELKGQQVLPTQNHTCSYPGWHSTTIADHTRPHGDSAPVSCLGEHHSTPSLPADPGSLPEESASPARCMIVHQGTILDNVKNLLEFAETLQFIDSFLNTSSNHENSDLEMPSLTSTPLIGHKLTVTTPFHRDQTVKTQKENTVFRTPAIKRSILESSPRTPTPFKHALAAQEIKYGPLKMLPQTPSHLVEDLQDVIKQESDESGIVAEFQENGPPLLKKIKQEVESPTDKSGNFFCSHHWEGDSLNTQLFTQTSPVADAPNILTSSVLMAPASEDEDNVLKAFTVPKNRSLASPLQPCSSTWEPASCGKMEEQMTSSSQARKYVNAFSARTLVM
Hepatocyte nuclear factor 4-alpha (Homo sapiens), sequence (P41235 whole entry, looked up, the tested form may be a part): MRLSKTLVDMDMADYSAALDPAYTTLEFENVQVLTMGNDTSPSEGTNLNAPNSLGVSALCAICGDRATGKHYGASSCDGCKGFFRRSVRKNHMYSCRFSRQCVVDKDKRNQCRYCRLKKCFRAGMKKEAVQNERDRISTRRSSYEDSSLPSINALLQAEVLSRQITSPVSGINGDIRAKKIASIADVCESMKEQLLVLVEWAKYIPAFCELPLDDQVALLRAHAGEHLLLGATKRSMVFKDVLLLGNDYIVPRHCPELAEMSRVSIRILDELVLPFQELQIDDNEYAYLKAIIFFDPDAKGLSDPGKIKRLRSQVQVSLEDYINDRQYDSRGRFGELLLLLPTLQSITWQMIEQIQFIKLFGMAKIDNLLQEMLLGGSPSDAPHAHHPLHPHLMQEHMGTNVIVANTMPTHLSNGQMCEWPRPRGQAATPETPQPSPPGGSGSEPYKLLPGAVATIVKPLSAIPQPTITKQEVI
Nuclear respiratory factor 1 (Homo sapiens), sequence (Q16656 whole entry, looked up): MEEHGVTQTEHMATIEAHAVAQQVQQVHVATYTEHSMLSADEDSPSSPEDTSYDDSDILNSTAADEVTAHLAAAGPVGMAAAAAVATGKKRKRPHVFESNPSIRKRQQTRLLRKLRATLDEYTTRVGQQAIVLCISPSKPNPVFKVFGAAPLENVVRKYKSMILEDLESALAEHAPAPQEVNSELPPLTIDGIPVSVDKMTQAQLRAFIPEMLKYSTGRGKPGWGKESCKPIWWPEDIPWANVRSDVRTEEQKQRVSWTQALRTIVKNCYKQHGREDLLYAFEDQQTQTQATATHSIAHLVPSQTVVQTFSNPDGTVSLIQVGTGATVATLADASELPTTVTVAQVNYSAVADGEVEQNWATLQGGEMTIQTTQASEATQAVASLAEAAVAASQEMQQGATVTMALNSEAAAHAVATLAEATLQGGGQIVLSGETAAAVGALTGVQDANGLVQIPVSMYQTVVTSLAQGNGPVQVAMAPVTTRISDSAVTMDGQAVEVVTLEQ

With `COP(=S)(OC)Oc1ccc(Sc2ccc(OP(=S)(OC)OC)cc2)cc1`, the compound was classed as inactive in [1], in assay [2], in assay [3], in [4], in assay [5] and in [6]. Besides, the compound was classed as inactive in [7], in assay [8], in assay [10], in [11], in assay [12] and in [16]. In addition, the AC50 in assay [9] was 3.58 µM (active); in assay [13] it was 20 µM (active); in [14], 20 µM (active); in [15], 22.7 µM (active).

As for `N#CN=C(N)N`, the compound was classed as inactive in assay [1], in assay [2], in assay [3], in assay [4], in assay [5] and in assay [6]. The outcome in assay [7], in [8], in assay [17], in assay [9], in assay [10] and in assay [11] was inactive. For the same compound, the result in [15] and in assay [16] was inactive.

As to `O=C(O)C(F)(F)C(F)(F)C(F)(F)C(F)(F)C(F)(F)C(F)(F)F`, the result in [1], in assay [2], in assay [3], in [4], in assay [5] and in assay [6] was inactive. The compound was classed as inactive in assay [7], in assay [8], in [17], in assay [10], in assay [11] and in assay [12]. Moreover, the outcome in [13], in assay [14], in assay [16] and in assay [18] was inactive. The AC50 in [15] is 18.2 µM (active) and 20.7 µM (active).

On to `CC(=O)C(Cl)C(=O)N(C)C` (stereo not given), for which the call in [1], in assay [2], in assay [3], in assay [4], in [5] and in assay [6] was inactive. Besides, the result in assay [7], in [8], in [10], in [15], in assay [16] and in assay [18] was inactive. Besides, the AC50 is 25.9 µM (active) in [9]; 178 µM (active) in [11]; 5.13 µM (active) in [12]; 30.1 µM (active) in [13]; 21.6 µM (active) in assay [14].

Consider `COc1ccccc1OC`, for which the result in assay [1], in assay [2], in assay [3], in [4], in assay [5] and in [6] was inactive. The call in assay [7], in assay [8], in assay [17], in [9], in [10] and in assay [11] was inactive. Moreover, the result in assay [15] and in assay [16] was inactive.

`CN(C)P(=O)(N(C)C)N(C)C`: the compound was classed as inactive in assay [1], in assay [2], in assay [3], in assay [5], in assay [6] and in assay [7]. For the same compound, the compound was classed as inactive in assay [8] and in [11].

As to `Clc1ccc(C2(Cn3cncn3)CC(Br)CO2)c(Cl)c1` (stereo not given), the compound was called inactive in assay [1], in assay [2], in [3], in assay [4], in assay [5] and in assay [7]. Also, the call in [8], in assay [17], in [10], in assay [11] and in [16] was inactive. Moreover, the AC50 in [6] was 47 µM (active).

Take `c1cc[c]([Hg][c]2ccccc2)cc1`: the call in assay [1], in assay [2], in assay [3], in [4], in assay [5] and in [6] was inactive. The result in assay [8], in assay [17], in [11], in assay [15] and in assay [16] was inactive. The AC50 was 20.6 µM (active) in assay [7] and 19 µM (active) in [10].

As to `ClC(Cl)=C(Cl)C(Cl)=C(Cl)Cl`, the call in [1], in assay [2], in assay [3], in assay [4], in assay [5] and in assay [6] was inactive. Also, the compound was called inactive in assay [16]. The AC50 was 163 µM (active) in assay [7]; 119 µM (active) in assay [8]; 66 µM (active) in assay [9]; 149 µM (active) in assay [10]; 14.6 µM (active) in [12]; 32.4 µM (active) in [13]. The AC50 in assay [14] was 36.9 µM (active).

In general, AC50 refers to the midpoint of the concentration-response curve, whichever way the signal moves.
